# According to the supplement of paper PMC13380429:
# Test system: Vero E6 infected with SARS-CoV-2
# Assay: inhibition of SARS-CoV-2 cytopathic effect; higher = more antiviral protection, active = above 15
# Settings: 10000 nM; 48 h
row,Compound,inhibition of SARS-CoV-2 cytopathic effect
1,CNC[C@H](O)c1ccc(O)c(O)c1 [epinephrine],-0.94% (inactive)
2,Oc1ccc2ccccc2c1 [beta-naphthol],2.59% (inactive)
3,O=C(O)C1=C(CSc2nnnn2CS(=O)(=O)O)CS[C@@H]2[C@H](NC(=O)[C@H](O)c3ccccc3)C(=O)N12 [Cefonicid (sodium)],1.23% (inactive)
4,CC(C)NC(=N)NC(=N)Nc1ccc(Cl)cc1 [proguanil],-5.67% (inactive)
5,CCCCC(=O)O[C@H]1CC[C@H]2[C@@H]3CCc4cc(O)ccc4[C@H]3CC[C@]12C,-0.83% (inactive)
6,CC(CN(C)C)C(C)(O)Cc1ccc(Cl)cc1 (configuration not stated) [clobutinol],-0.69% (inactive)
7,Cn1cc(C(=O)OCC2CCN(CCNS(C)(=O)=O)CC2)c2ccccc21,-0.18% (inactive)
